From PubChem BioAssay (NCATS)
Records with an inconclusive call do not appear. Activity calls are given as the source filed them. Unless noted, calls follow the shape of the dose curve; as a rule, active = well fitted curve in the direction sought with a large enough effect; inconclusive = small, poorly fitted or top-dose-only effect, or another doubt; inactive = no such curve, though single readings can be large; an effect the other way counts as inactive or inconclusive.

Assays:
[1] = molecular target: Cytochrome P450 1A2 (Homo sapiens) (UniProt P05177); assay: p450-cyp1a2 (AID 410; calls by dose curve;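 also: -100% = full effect of reference inhibitor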)
Chain of Cytochrome P450 1A2 (Homo sapiens) (P05177 whole entry, looked up): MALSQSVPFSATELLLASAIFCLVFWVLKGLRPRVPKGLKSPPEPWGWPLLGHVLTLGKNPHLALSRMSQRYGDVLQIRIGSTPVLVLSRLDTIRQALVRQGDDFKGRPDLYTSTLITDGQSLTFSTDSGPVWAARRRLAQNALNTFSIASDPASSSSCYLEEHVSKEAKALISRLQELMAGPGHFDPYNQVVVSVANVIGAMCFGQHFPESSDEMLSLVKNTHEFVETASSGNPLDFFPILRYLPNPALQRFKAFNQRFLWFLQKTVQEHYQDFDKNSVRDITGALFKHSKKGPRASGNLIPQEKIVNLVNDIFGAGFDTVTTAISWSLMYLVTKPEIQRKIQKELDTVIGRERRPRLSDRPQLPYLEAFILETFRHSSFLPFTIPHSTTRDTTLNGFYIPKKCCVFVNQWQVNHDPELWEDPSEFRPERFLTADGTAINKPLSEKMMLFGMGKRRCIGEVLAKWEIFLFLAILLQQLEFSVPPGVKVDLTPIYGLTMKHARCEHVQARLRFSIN
Procedure, shortened: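 Inhibition was calculated relative to 57 uM furafylline (full inhibition). The reaction used human CYP1A2 at 20nM with Luciferin-ME at its Km, 100uM, driven by an NADPH-regenerating system for 60 min at room temperature.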

[2] = NFAT Signaling Pathway (AID 444; active = well fitted curve in either direction with a large enough effect, not every such curve was filed as active;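 also: carbachol stimulus at about its EC50 of 1 µM final; % is scaled to controls: 0 for no effect and ±100 for the full control effect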); details: Jurkat NFAT-bla M1, carbachol, beta-lactamase ratio, 5 h; at 7.69 µM (top of the series) unless noted
Procedure, shortened: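 Jurkat cells with NFAT-driven β-lactamase reporter and co-expressed M1 receptor, stimulated with carbachol (final 1 uM, ~EC50), compound titration, 5 h at 37 °C. CCF4 loaded 1 h at RT; 460/530 nm ratio gave %activity and AC50.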

[3] = molecular target: Glucocorticoid receptor (Homo sapiens) (UniProt P04150); assay: GR-EFC Redistribution (AID 451; calls by dose curve; also: potency is read from the fitted curve at half-maximal effect); details: CHO-K1 GR-EFC translocation, beta-gal luminescence, 2 h
Procedure, shortened: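 CHO-K1 cells expressing nuclear EA and GR-ED fragments of b-gal; compounds titrated up to 46 uM final, 2 h at 37 C. GR nuclear translocation read as complemented b-gal luminescence after 1 h RT detection.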

[4] = molecular target: Mitogen-activated protein kinase 10 (Mus musculus) (UniProt Q61831); assay: JNK3 AlphaScreen Assay (AID 530; active = well fitted curve in either direction with a large enough effect, not every such curve was filed as active;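 also: kinase came from lysate of stimulated human HepG2 cells; signal reports phosphorylation of biotinylated GST-cJun 1-79 at Ser73 with 10 µM ATP; % is scaled to controls: 0 for no effect and ±100 for the full control effect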)
Procedure, shortened: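 qHTS format: compounds tested as titrations against IL-1beta/TNF-alpha-activated HepG2 lysate JNK3 with biotin-GST-cJun substrate and 10 uM ATP at room temperature. Loss of anti-phospho-cJun AlphaScreen signal indicates inhibition.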

[5] = molecular target: 3',5'-cyclic-AMP phosphodiesterase 4B (Homo sapiens) (UniProt Q07343); assay: qHTS Assay for Inhibitors of PDE-IV (AID 607; active = well fitted activation curve with a large enough effect in the main read-out, with a control signal flat, not every such curve was filed as active; also: % of control where 0% means no effect)
Chain of 3',5'-cyclic-AMP phosphodiesterase 4B (Homo sapiens) (Q07343 whole entry, looked up): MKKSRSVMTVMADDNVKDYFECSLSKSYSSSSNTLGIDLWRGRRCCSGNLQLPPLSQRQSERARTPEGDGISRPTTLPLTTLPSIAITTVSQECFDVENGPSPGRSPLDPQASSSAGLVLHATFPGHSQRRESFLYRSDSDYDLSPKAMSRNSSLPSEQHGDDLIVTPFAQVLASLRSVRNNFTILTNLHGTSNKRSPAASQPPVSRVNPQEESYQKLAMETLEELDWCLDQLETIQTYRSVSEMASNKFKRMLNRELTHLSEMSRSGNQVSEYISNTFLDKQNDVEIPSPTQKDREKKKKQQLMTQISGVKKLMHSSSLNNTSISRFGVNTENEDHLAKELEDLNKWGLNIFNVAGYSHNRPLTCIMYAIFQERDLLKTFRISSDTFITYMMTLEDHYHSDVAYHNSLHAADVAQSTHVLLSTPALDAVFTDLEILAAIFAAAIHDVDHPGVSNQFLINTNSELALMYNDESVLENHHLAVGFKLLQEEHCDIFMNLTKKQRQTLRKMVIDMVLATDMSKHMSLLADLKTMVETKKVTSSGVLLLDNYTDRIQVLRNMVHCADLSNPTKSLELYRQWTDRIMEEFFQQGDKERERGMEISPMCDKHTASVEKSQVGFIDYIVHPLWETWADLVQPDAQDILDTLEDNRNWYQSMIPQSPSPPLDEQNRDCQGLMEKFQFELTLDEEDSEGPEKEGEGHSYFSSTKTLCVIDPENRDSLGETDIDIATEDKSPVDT
Procedure, shortened: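 ACTOne HEK293 cells carry a modified cAMP-gated CNG channel and express endogenous PDE4; plated 1000 cells/well, compounds up to 22.9 uM final. Membrane-potential dye fluorescence (ex 535/em 590) was read; parental cells received 10 uM forskolin + 100 uM RO 20-1724.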

[6] = molecular target: Guanine nucleotide-binding protein G(i) subunit alpha-1 (Homo sapiens) (UniProt P63096); assay: qHTS Assay for Inhibitors of RGS12 GoLoco Motif Activity (Green Fluorophore) (AID 879);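 also: 0% = labeled peptide with Gαi1 and full inhibition = labeled peptide alone without protein; negative values mean loss of peptide binding seen as reduced polarization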
Chain of Guanine nucleotide-binding protein G(i) subunit alpha-1 (Homo sapiens) (P63096 whole entry, looked up): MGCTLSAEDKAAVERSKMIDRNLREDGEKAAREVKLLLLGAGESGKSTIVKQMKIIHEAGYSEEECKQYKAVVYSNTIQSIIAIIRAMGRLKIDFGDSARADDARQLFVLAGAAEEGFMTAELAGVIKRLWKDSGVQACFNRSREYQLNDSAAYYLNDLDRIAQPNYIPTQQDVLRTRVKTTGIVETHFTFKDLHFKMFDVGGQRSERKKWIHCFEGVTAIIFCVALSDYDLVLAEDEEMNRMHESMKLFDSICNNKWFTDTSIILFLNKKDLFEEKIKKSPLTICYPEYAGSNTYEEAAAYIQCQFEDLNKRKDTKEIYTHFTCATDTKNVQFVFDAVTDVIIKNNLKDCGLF
Procedure, shortened: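 Fluorescence polarization assay: 50 nM Gαi1 with 10 nM FITC-labeled RGS12 GoLoco peptide in 10 mM Tris pH 7.5, 150 mM NaCl, 0.1 mM GDP, 0.05% NP40, 10 min at room temperature with compound.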

[7] = molecular target: Cytochrome P450 3A4 (Homo sapiens) (UniProt P08684); assay: qHTS Assay for Activators of Cytochrome P450 3A4 (AID 885); also: nearly all actives have a fitted effect of over 65% in size
Procedure, shortened: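 20nM CYP3A4 + 25uM Luciferin-PPXE (=KM), 200mM KPO4; cpd 10 min RT; NADPH regen, 60 min RT; stop w/ detection buffer, 20 min; luminescence. Normalized to 57 uM ketoconazole.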

[8] = molecular target: Cytochrome P450 2D6 (Homo sapiens) (UniProt P10635); assay: qHTS Assay for Inhibitors and Substrates of Cytochrome P450 2D6 (AID 891); also: potency is read from the fitted curve at half-maximal effect; nearly all actives have a fitted effect of over 60% in size
Procedure, shortened: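 Human CYP2D6 (5 nM) with 30 uM Luciferin-ME EGE (at Km) in 100 mM KPO4, compound preincubated 10 min, then NADPH regeneration system for 60 min at room temperature. Luciferin read by luminescence; normalized to 1.43 uM quinidine.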

[9] = qHTS Assay for Identification of Small Molecule Antagonists for Thrombopoietin (TPO) Signaling Pathway (AID 918); details: TPO-dependent cell signaling reporter, antagonist mode; also: potency is read from the fitted curve at half-maximal effect; nearly all actives have a fitted effect of over 60% in size
Procedure, shortened: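 First, Ba/F3 reporter cells expressing human TPO receptor were held overnight without IL-3. Next, compound and 26 pM TPO were added. After 24 hrs incubation at 37 C, luciferase luminescence under the Glycoprotein IIb promoter was recorded.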

[10] = molecular target: Muscarinic acetylcholine receptor M1 (Rattus norvegicus) (UniProt P08482); assay: qHTS Assay for Antagonists of Acetylcholine Muscarinic M1 Receptor: Measurement of IP-One Response (AID 944); also: potency is read from the fitted curve at half-maximal effect; nearly all actives have a fitted effect of over 75% in size
Procedure, shortened: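 Steps: plate transfected CHO-M1 cells overnight; add test compound, 10 min; add carbachol (200 nM, EC80) in stimulation buffer with LiCl; incubate 30 min; add labelled IP1 tracer and anti-IP1 antibody in lysis buffer; read HTRF after 10 min.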

[11] = molecular target: Pyruvate kinase (Leishmania mexicana) (UniProt Q27686); assay: qHTS Validation Assay for Inhibitors of Leishmania Mexicana Pyruvate Kinase (AID 945);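 also: 0% = DMSO only neutral control wells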
Procedure, shortened: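 Substrate mix (0.5 mM PEP, 0.1 mM ADP, 7 mM MgCl2, 50 mM KCl, pH 7.2 imidazole) received compound by pin tool, then 0.2 nM LmPYK E451W. After 1 h at room temperature, PKLight was added and luminescence measured.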

[12] = molecular target: Pyruvate kinase PKM (Homo sapiens) (UniProt P14618); assay: qHTS Assay for Activators of Human Muscle Pyruvate Kinase (AID 954; active = well fitted curve in the direction sought with a large enough effect, not every such curve was filed as active;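 also: 0% = uninhibited enzyme and -100% = no enzyme or full thiadiazolimine inhibition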)
Chain of Pyruvate kinase PKM (Homo sapiens) (P14618 whole entry, looked up): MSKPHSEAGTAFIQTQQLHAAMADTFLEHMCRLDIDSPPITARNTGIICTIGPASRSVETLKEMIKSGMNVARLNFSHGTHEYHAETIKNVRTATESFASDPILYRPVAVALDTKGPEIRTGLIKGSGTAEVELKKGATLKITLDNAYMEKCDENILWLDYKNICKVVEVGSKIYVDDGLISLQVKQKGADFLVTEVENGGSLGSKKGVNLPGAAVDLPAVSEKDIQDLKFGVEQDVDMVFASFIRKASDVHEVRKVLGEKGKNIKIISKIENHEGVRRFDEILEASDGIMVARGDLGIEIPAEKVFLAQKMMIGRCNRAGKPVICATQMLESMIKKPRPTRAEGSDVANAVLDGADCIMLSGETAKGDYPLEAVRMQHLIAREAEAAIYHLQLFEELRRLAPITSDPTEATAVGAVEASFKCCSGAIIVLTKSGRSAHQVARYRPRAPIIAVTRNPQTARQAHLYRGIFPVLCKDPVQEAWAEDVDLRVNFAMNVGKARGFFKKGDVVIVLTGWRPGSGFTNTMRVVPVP
Procedure, shortened: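 Luminescence from a luciferase ATP-detection/stop reagent reported PKM2 activity. Reactions contained 0.1 nM purified human enzyme, 0.5 mM PEP, 0.1 mM ADP and 7 mM MgCl2 at pH 7.2, run 1 h at RT.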

[13] = molecular target: Alpha-galactosidase A (Homo sapiens) (UniProt P06280); assay: Counterscreen for Glucocerebrosidase Inhibitors: qHTS Assay for Human alpha-Galactosidase at pH 4.5 (AID 992); also: 0% is about no effect
Chain of Alpha-galactosidase A (Homo sapiens) (P06280 whole entry, looked up): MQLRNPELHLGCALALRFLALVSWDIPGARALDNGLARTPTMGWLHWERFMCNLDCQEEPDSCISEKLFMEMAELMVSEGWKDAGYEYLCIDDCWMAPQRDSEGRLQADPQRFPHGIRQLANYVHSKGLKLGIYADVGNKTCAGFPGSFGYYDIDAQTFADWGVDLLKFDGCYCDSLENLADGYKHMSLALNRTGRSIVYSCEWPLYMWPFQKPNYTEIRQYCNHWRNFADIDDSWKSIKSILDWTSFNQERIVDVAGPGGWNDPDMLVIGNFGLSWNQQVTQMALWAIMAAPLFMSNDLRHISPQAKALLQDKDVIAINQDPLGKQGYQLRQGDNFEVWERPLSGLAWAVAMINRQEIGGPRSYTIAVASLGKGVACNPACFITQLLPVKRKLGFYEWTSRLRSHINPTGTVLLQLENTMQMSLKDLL
Procedure, shortened: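 Enzyme at 2 nM final was combined with compound (0.7 nM to 77 uM) and 80 uM 4-methylumbelliferyl alpha-D-galactopyranoside in 50 mM citric acid, 0.005% Tween-20, pH 4.5. After 20 min at room temperature, fluorescence was read (Ex 365/Em 440 nm); AC50 came from Hill fits.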

[14] = molecular target: alpha-glucosidase (Oryza sativa, rice) (UniProt Q653V4); assay: Counterscreen for Glucocerebrosidase Inhibitors: qHTS Assay for Rice alpha-Glucosidase at pH 5.0 (AID 997);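 also: 0% = full activity with enzyme and -100% = basal without enzyme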
Procedure, shortened: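 Rice alpha-glucosidase (4 nM final) with 400 uM 4-methylumbelliferyl-alpha-D-glucopyranoside in citrate buffer pH 5.0, 20 min at room temperature, stopped at pH 10; fluorescence 365/440 nm, compounds 0.7 nM–77 uM, AC50 from Hill fits.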

[15] = molecular target: DNA repair nuclease/redox regulator APEX1 (Homo sapiens) (UniProt P27695); assay: qHTS Validation Assay for Inhibitors of the Human Apurinic/apyrimidinic Endonuclease 1 (APE1) (AID 1705; also: potency is read from the fitted curve at half-maximal effect)
Procedure, shortened: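 qHTS, 1536-well. APE1 + cpd 15 min RT → 50 nM TAMRA/BHQ-2 THF-abasic dsDNA substrate → kinetic fluorescence, 3 reads/60 s; delta(read3−read1) = reaction progress. No-enzyme buffer = negative control.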

[16] = Counterscreen for APE1 Inhibitors: Fluorescent Dye Displacement Validation Assay (AID 1707);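 also: plate controls were ThO with dsDNA and no compound for no effect and ThO without dsDNA for full effect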
Procedure, shortened: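 Thiazole Orange displacement from dsDNA: 250 nM ThO with 50 nM TAMRA-labelled abasic-site (tetrahydrofuran) duplex in 50 mM Tris-HCl pH7.5, 50mM NaCl, 2 mM MgCl2, 0.01% Tween-20. Loss of endpoint fluorescence (ex 480 nm, em 540 nm) flags DNA binders.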

[17] = molecular target: Endonuclease 4 (Escherichia coli (strain K12)) (UniProt P0A6C1); assay: Counterscreen for APE1 Inhibitors: qHTS Validation Assay for Inhibitors of Endonuclease IV (AID 1708); also: potency is read from the fitted curve at half-maximal effect
Procedure, shortened: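 Cleavage of a quenched abasic-site DNA duplex (50 nM, 5'-TAMRA, 3'-BHQ-2) by 2 nM enzyme is followed as fluorescence increase. Compounds are preincubated with enzyme 15 min at room temperature before substrate addition.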

[18] = qHTS for differential inhibitors of proliferation of Plasmodium falciparum line 7G8 (AID 1815);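 also: potency is read from the fitted curve at half-maximal effect; parasite growth measured after three days of incubation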
[19] = qHTS for differential inhibitors of proliferation of Plasmodium falciparum line GB4 (AID 1816); details: Potency: Plasmodium falciparum GB4 proliferation inhibition;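 also: potency is read from the fitted curve at half-maximal effect; parasite growth measured after 72 h incubation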
[20] = qHTS for differential inhibitors of proliferation of Plasmodium falciparum line 3D7 (AID 1876); also: potency is read from the fitted curve at half-maximal effect
[21] = qHTS for differential inhibitors of proliferation of Plasmodium falciparum line D10 (AID 1877);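 also: potency is read from the fitted curve at half-maximal effect; parasites grown with compound for 72 h before DNA staining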
[22] = qHTS for differential inhibitors of proliferation of Plasmodium falciparum line W2 (AID 1883); details: Potency: Plasmodium falciparum W2 proliferation inhibition;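 also: potency is read from the fitted curve at half-maximal effect; parasites grown with compound for 72 h before lysis and staining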
[23] = qHTS for differential inhibitors of proliferation of Plasmodium falciparum line HB3 (AID 1886); details: Potency: Plasmodium falciparum HB3 proliferation inhibition;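 also: potency is read from the fitted curve at half-maximal effect; parasites grown with compound for 72 h before SYBR Green readout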
[24] = Quantitative high throughput screen for delayed death inhibitors of the malarial parasite plastid, 48 hour incubation (AID 488752); also: potency is read from the fitted curve at half-maximal effect; nearly all actives have a fitted effect of over 65% in size
Procedure, shortened: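 One parasite generation (48 h, 37 C, 5% CO2) of luciferase-reporter P. falciparum in erythrocytes is run with test compound; decreased luminescence indicates inhibited growth.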

[25] = molecular target: M-phase phosphoprotein 8 (Homo sapiens) (UniProt Q99549); assay: qHTS Validation Assay for Inhibitors for MPP8 Chromodomain Interactions with Methylated Histone Tails (AID 488949); also: potency is read from the fitted curve at half-maximal effect; nearly all actives have a fitted effect of over 55% in size
Procedure, shortened: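 50 nM MPP8 + 50 nM b-H3K9me3 peptide, PBS pH 7.4/0.01% Tween-20, 30 min RT; + cpd 30 min RT; + AlphaScreen donor/Ni-chelate acceptor beads 10 ug/mL final, 30 min dark; luminescence read.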

[26] = molecular target: Transient receptor potential cation channel subfamily V member 1 (Homo sapiens) (UniProt Q8NER1); assay: HTS Assay for Compounds that Act as Enhancers of the Vanilloid Receptor 1 (AID 488979); also: 0% is about no effect
Procedure, shortened: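 TRPV1 cells loaded with Fluo-8 calcium dye; compound added and Ca2+ signal (ex 480/em 520 nm) followed 3 min, then capsaicin at EC20 added and read 2 more min to detect enhancement.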

[27] = molecular target: Thyrotropin receptor (Homo sapiens) (UniProt P16473); assay: qHTS Assay for Antagonists of the Thyroid Stimulating Hormone Receptor (AID 488980); also: 0% is about no effect
Procedure, shortened: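 Readout is cAMP by HTRF competition between cellular cAMP and cAMP-d2 for a cryptate-labelled antibody. Antagonism was assessed in TSHR-transfected HEK293 cells stimulated with 4 nM TSH (EC80, final) in the presence of RO 20-1724.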

[28] = molecular target: Thyrotropin-releasing hormone receptor (Homo sapiens) (UniProt P34981); assay: qHTS for Small Molecule Agonists and Allosteric Enhancers of Human TRH Receptor: Validation Screen for Agonists (AID 493127;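 active = calcium activation more than 3 SD above the typical response in the agonist read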;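 also: intracellular calcium rise by fluo-8 fluorescence before TRH EC20 addition; 0% is about no effect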); details: TRH receptor agonist cell assay; at 2 µM; stronger effect = higher value
Procedure, shortened: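 Gq-coupled calcium mobilization in TRHR cells after compound addition, monitored kinetically with fluo-8 dye on an FDSS reader.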

[29] = molecular target: Galactokinase (Homo sapiens) (UniProt P51570); assay: qHTS Validation Assay for Inhibitors of Human Galactokinase (GALK) (AID 493189); also: 0% is about no effect
Chain of Galactokinase (Homo sapiens) (P51570 whole entry, looked up): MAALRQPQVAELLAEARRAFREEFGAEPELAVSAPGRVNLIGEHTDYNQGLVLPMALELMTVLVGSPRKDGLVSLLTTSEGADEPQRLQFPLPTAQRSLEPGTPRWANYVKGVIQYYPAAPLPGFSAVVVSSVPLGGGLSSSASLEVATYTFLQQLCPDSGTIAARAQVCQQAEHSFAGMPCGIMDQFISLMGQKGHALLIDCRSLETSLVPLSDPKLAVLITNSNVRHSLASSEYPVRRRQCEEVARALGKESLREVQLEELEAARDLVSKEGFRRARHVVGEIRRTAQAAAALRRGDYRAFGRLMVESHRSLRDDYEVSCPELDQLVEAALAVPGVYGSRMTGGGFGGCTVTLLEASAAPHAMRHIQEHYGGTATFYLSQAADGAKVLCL
Procedure, shortened: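 5 nM GALK / 100 uM galactose / 35 uM ATP, 20 mM HEPES pH8.0, 5 mM MgCl2, 60 mM NaCl, 1 mM DTT, 0.01% BSA (final). RT 1 h; Kinase-Glo Plus luminescence.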

[30] = molecular target: Voltage-gated inwardly rectifying potassium channel KCNH2 (Homo sapiens) (UniProt Q12809); assay: qHTS Assay for Small Molecule Inhibitors of the Human hERG Channel Activity (AID 588834);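 also: potency is read from the fitted curve at half-maximal effect; lower thallium flux fluorescence means stronger hERG block; nearly all actives have a fitted effect of over 50% in size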
Chain of Voltage-gated inwardly rectifying potassium channel KCNH2 (Homo sapiens) (Q12809 whole entry, looked up): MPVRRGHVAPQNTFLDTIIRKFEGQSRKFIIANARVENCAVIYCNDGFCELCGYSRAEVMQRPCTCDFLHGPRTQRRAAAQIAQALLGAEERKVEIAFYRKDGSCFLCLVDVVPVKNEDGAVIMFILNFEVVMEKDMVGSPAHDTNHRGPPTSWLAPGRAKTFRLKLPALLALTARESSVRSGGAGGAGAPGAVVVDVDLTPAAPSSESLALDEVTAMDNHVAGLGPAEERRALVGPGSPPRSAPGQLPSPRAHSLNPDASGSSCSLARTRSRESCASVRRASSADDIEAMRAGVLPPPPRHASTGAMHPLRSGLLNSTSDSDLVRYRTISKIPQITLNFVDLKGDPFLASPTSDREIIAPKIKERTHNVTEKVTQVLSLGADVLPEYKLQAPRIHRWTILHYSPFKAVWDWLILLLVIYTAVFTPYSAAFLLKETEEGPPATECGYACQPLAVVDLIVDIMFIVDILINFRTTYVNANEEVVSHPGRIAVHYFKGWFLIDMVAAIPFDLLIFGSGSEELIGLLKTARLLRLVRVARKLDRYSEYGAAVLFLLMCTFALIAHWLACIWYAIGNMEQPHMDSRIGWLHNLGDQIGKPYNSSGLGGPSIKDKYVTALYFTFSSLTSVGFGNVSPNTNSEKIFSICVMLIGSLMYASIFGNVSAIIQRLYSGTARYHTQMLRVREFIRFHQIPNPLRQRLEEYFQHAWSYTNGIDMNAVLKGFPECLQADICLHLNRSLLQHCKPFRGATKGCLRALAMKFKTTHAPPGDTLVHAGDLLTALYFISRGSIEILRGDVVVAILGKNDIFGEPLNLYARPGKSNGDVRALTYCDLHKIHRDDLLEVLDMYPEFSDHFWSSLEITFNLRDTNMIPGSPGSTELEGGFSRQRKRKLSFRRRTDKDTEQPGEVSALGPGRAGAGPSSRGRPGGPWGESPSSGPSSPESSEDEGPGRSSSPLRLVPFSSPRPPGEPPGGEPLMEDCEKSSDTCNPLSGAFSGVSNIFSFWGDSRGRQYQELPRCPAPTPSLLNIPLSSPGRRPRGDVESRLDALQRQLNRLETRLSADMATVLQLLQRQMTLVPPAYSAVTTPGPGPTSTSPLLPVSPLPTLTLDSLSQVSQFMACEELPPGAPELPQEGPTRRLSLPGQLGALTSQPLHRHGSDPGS
Procedure, shortened: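 hERG-BacMam U2OS, 2000 cells/well; 0.7X FluxOR loading 1 hr RT dark; cpd ~10 min 37 °C; stim buffer; FDSS fluorescence 2 min @ 1 s; AC50 Hill fit.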

[31] = molecular target: Catechol O-methyltransferase (Homo sapiens) (UniProt P21964); assay: Confirmatory Screen for Target Class Profiling of Small Molecule Inhibitors of Methyltransferases (AID 1745852); details: MTase-Glo luminescence, SAH detection, recombinant enzyme; measured here: COMT max response; stronger effect = lower value; as to activity change, negative = inhibition: % is scaled to controls: 0 for no effect and ±100 for the full control effect
Chain of Catechol O-methyltransferase (Homo sapiens) (P21964 whole entry, looked up): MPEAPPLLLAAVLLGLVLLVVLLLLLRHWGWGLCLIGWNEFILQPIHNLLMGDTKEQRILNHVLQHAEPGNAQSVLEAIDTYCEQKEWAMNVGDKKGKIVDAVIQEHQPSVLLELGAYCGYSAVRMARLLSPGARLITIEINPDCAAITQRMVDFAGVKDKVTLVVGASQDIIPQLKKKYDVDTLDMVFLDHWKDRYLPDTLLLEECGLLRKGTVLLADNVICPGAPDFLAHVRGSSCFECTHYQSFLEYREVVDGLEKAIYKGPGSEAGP

[32] = molecular target: Guanidinoacetate N-methyltransferase (Homo sapiens) (UniProt Q14353); assay: as above; details: activity change, negative = inhibition: at 57.3 µM (top of the series) unless noted
[33] = molecular target: Nicotinamide N-methyltransferase (Homo sapiens) (UniProt P40261); assay: as above; details: MTase-Glo luminescence, SAH detection, recombinant enzyme; measured here: NNMT max response; stronger effect = lower value
Chain of Nicotinamide N-methyltransferase (Homo sapiens) (P40261 whole entry, looked up): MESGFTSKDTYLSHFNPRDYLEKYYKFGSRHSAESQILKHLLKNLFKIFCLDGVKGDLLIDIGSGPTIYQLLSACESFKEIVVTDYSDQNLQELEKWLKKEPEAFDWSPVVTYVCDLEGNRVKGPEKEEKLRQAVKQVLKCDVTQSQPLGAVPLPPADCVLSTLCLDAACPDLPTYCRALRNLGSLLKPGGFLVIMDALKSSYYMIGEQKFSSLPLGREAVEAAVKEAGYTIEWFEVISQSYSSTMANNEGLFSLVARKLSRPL

[34] = molecular target: Phenylethanolamine N-methyltransferase (Homo sapiens) (UniProt P11086); assay: as above; details: MTase-Glo luminescence, SAH detection, recombinant enzyme; measured here: PNMT max response; stronger effect = lower value
Chain of Phenylethanolamine N-methyltransferase (Homo sapiens) (P11086 whole entry, looked up): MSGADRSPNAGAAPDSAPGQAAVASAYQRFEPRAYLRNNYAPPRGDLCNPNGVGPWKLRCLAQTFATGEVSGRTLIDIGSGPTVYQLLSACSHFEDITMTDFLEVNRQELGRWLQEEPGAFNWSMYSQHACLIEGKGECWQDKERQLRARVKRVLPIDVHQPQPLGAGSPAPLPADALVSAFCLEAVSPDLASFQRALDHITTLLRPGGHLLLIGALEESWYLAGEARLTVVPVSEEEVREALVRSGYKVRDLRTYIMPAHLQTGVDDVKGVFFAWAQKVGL

Cc1cc(N)c2ccccc2[n+]1CCCCCCCCCCCCCC[n+]1c(C)cc(N)c2ccccc21
active: activity change, negative = inhibition [2] -82.1% [at 38 µM] | Potency [8] 7940 nM | Potency [9] 2510 nM | Potency [10] 3980 nM | Potency [15] 28200 nM | Potency [17] 28200 nM | Potency [18] 316 nM | Potency [19] 316 nM | Potency [20] 126 nM | Potency [21] 316 nM | Potency [22] 141 nM | Potency [23] 316 nM | Potency [24] 1470 nM | Potency [25] 39800 nM | Potency [30] 7080 nM
inactive: Potency [1] | Potency [3] > 46000 nM | Potency [4] | Potency [5] | Potency [6] | outcome [7] | outcome [11] | outcome [12] | outcome [13] | outcome [14] | outcome [16] | outcome [26] | outcome [27] | activation [28] -0.125% | outcome [29]

CN(C)CC1(O)CCC2(CCN(C(=O)c3cccn3C)CC2)CC1
7.38%: activity [31]
3.1%: activity [33]
9.04%: activity [34]
3.21%: activity change, negative = inhibition [32]

CCOC(=O)C1CCCN(S(=O)(=O)c2ccc3[nH]c(=O)[nH]c3c2)C1 (stereo not drawn)
-50.4%: activity [34]
-6.43%: activity [33]
0%: activity change, negative = inhibition [32]
2.57%: activity [31]
